TbPYK inhibitor: inhibitors of Trypanosoma brucei pyruvate kinase; Q57TT1; TbPYK enzyme, Kinase-Glo Plus ATP luminescence, 45 min; Potency, µM (titrated, usually from 76.8 µM), most hits filed as inhibitors; actives 0.12% (n = 410,000); AID 624173; also: nearly all actives have a fitted effect of over 50% in size
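Luminescent Kinase-Glo Plus end-point after 45 min room-temperature reaction of T. brucei pyruvate kinase started with 130 uM ADP (final). Buffer TEA 50 mM pH 7.2 with KCl, MgCl2, BSA, Tween-20; titration-based qHTS with fitted concentration-effect curves.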
Sm TGR block: S. mansoni TGR enzyme inhibition; Q962Y6; purified TGR, DTNB reduction, TNB absorbance 405 nm; actives 3% (n = 360,000); Potency, µM (highest dose often 114 µM), most hits filed as inhibitors; also: nearly all actives have a fitted effect of over 60% in size
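First, TGR (20 nM dispensed) and NADPH were mixed with compound. Second, a 15 min room-temperature incubation followed. Third, further NADPH and then DTNB were added to start the reaction. Finally, TNB absorbance was monitored kinetically.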
FMDV antiviral: foot and mouth disease virus antiviral activity. FMDV antiviral cell-based qHTS. Potency, µM (highest dose often 57.9 µM), most hits filed as inhibitors. actives 1.2% (n = 410,000). AID 1159524; calls by dose curve; tested in HEK293T cells; also: read-out not given here; nearly all actives have a fitted effect of over 45% in size
RE007 growth inh: less growth of the S. pombe RE007 Vpr strain; S. pombe RE007 Vpr strain, BacTiter-Glo ATP luminescence, 24 h; Potency, µM (series often up to 92.2 µM), hits mostly inhibitors; actives 0.21% (n = 360,000); AID 651644; active = well fitted falling curve with a large enough effect; inconclusive = small, poorly fitted or top-dose-only effect; inactive = no such curve, though single readings can be large or run the other way; also: nearly all actives have a fitted effect of over 50% in size
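Fission yeast RE007 carrying one integrated HIV-1 vpr copy, seeded at OD 0.01 in PMG+AL medium with 23 nL pinned compound. Grown 24 h at 30 degrees; viability read by BacTiter-Glo luminescence after 5 min.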
Numbers stand for hits; n = inactive; u = inconclusive; x = no result given. The list is not random: actives were taken first. Their share in the collection is about 3.7%. Unless noted, calls follow the shape of the dose curve; as a rule, active = well fitted curve in the direction sought with a large enough effect; inconclusive = small, poorly fitted or top-dose-only effect, or another doubt; inactive = no such curve, though single readings can be large; an effect the other way counts as inactive or inconclusive.

SMILES | TbPYK inhibitor | Sm TGR block | FMDV antiviral | RE007 growth inh
O=C(c1nc2ccc(Cl)cn2c1CN1CCC[C@H]1CO)N1CCCCCCC1 | n | 45µM | n | n
Cc1oc(-c2ccccc2F)nc1CS(=O)CC(=O)NCc1ccccc1 (configuration not stated) | n | n | n | n
Oc1cccc(NC(=S)Nc2cccnc2)c1 | n | 50µM | n | n
O=C1c2cccc3c([N+](=O)[O-])ccc(c23)C(=O)N1c1ccccn1 | n | 20µM | u | 28µM
O=C1c2cccc3c([N+](=O)[O-])ccc(c23)C(=O)N1c1ccc(Cl)cn1 | n | 14µM | 25µM | u
COc1ccc(/C=C/C(=O)c2cc(F)ccc2OC(=O)c2ccccc2OC)cc1OC | n | n | 8.9µM | n
CC(C)CC(=O)Nc1nc(-c2ccc(S(=O)(=O)N3CCOCC3)cc2)cs1 | n | n | 22.4µM | n
CCc1ccc(-n2c(SCC(=O)NC(C)CC)nc3n[nH]c(C)c3c2=N)cc1 (configuration not stated) | n | n | n | x
Cc1oc(-c2cccc(Cl)c2)nc1CN1CCC(C(=O)N2CCN(c3ccccn3)CC2)CC1 | n | x | 20µM | n
CC(=O)Nc1ccc(Sc2ccc([N+](=O)[O-])o2)cc1 | n | x | 35µM | u
Cc1ccc(NC(=O)Cn2c(-c3nonc3N)nc3ccccc32)cc1Cl | n | n | n | x
N#Cc1ccc(Oc2nc(C#N)cc(-c3ccccc3)n2)cc1 | n | n | 11µM | n
CC(=O)Nc1cc(NC(C)=O)cc(-c2nc3ccccc3[nH]2)c1 | n | n | 40µM | n
O=C(Nc1cccc(F)c1)c1oc2ccccc2c1NC(=O)C12CC3CC(CC(C3)C1)C2 | n | n | n | x
CCOc1ccccc1CN1C(=O)c2ccccc2C1C(=O)NC1CCCCCC1 (configuration not stated) | n | n | n | x
O=CN/C=C/c1cc(O)ccc1O | n | 6.3µM | n | n
C#CCN(C[C@@H]1[C@@H](OC(=O)NCC2CCCCC2)[C@@H](OC(=O)NCC2CCCCC2)Cn2c(=O)ccc(=O)n21)S(=O)(=O)c1ccc(C)cc1 | n | x | 10µM | n
Cc1ccn2c(=O)nc(SCC(=O)NCc3ccco3)nc2c1 | n | 35µM | n | n
CCNC(=S)NNC(=O)c1cc(-c2cccc(C)c2)nc2ccccc12 | n | n | n | u
Cc1cc2oc(=O)cc(-c3ccccc3)c2c(C)c1-c1ccc(O)cc1 | n | x | n | n
O=C(COC(=O)c1n[nH]c2ccccc12)NC(=O)NCc1ccco1 | n | n | n | n
COc1cccc(C(=O)NCCSc2c(-c3ccc(F)cc3)[nH]c3ccccc23)c1OC | n | n | n | x
O=C(COC(=O)/C=C/c1ccco1)Nc1ccc(F)cc1Cl | n | 32µM | n | n
COc1ccccc1-c1cc2c(c(OC)c1)OCCN(C(=O)Cn1nc(-c3ccccc3)c3ccccc3c1=O)C2 | x | x | n | x
CC(C)(C)C(=O)Nc1nc2c(s1)CN(Cc1ccccc1)CC2 | n | 25µM | n | n
SMILES | TbPYK inhibitor | Sm TGR block | FMDV antiviral | RE007 growth inh
CCCNC(=O)COC(=O)c1ccccc1C(=O)c1ccc(Cl)c([N+](=O)[O-])c1 | n | u | 11µM | n
CCCC12CN3CC(CCC)(CN(C1)C3c1c[nH]c3ccccc13)C2=O (configuration not stated) | n | n | u | x
Cc1cc(S(=O)(=O)NCc2nc(N3CCCC3)c3cc(Cl)ccc3n2)c(C)s1 | x | x | n | x
COc1cc(CN2CCOc3ccc(C(O)c4cccnc4)cc3C2)cc(OC)c1 (configuration not stated) | x | x | n | x
N#C/C(=C/c1ccc(N2CCCCCC2)o1)c1ccc(Cl)cc1 | u | u | 25µM | 25µM
Cc1cc(O)c(C(=O)/C=C/c2ccc(C(C)C)cc2)c(=O)o1 | n | n | n | n
CCC(CO)[n+]1c(C)cc(/C=C2\Sc3ccccc3N2Cc2ccccc2)cc1C (configuration not stated) | n | n | 10µM | n
CO[C@H]1[C@@H](O)[C@H](N)[C@@H](O[C@H]2O[C@@H]([C@H](C)N)CC[C@H]2N)[C@H](O)[C@@H]1N(C)C(=O)CN | n | x | x | x
Cc1ccc(C(=O)Nc2ncc3c(Cl)cccc3n2)cc1 | n | n | 10µM | u
CCS(=O)(=O)c1nc(S(=O)(=O)c2ccc(Cl)cc2)c(NCc2ccc(Cl)cc2)s1 | n | n | n | x
N/C(=N\OC(=O)c1ccccc1Cl)c1cccnc1 | n | n | n | 20µM
N#Cc1cccc(N=c2ssnc2Cl)c1 | 18µM | n | u | n
CCc1nnc(NC(=O)CSc2nc3c([nH]c4ccccc43)c(=O)n2-c2ccc(F)cc2)s1 | n | n | n | x

Bioassay records deposited in PubChem by National Center for Advancing Translational Sciences (NCATS).
